Experimental data as given in PubChem BioAssay (NCATS).
Inconclusive results are not listed. A call without a number means that no potency is given here. The source made the active and inactive calls. Calls come from the whole dose curve; as a rule, active = well fitted inhibition curve with a large enough effect; inconclusive = small, poorly fitted or top-dose-only effect; inactive = no such curve, though single readings can be large or run the other way.

Molecular target: Retinaldehyde dehydrogenase 3 (Homo sapiens) (UniProt P47895)
Assay: qHTS for Inhibitors of the Aldehyde Dehydrogenase Family (ALDH1A3) Primary screen (AID 2061315)
Details: ALDH inhibition qHTS; series mostly up to 56 µM

Compound | Potency
Cc1ccnc(NC(=S)N2CCN(c3cc(C(F)(F)F)cc(C(F)(F)F)c3)CC2)c1 | inactive
CCN1CCC[C@@H]1CNC(=O)c1ccc2c(c1)NC(=O)/C(=C/c1ccccc1F)S2 | inactive
O=C1CCCC2=C1C(c1[nH]ncc1Cl)NC(=NCc1ccoc1)N2 (configuration not stated) | inactive
O=C(OCC#CCSc1nnc(-c2cccc3ccccc23)o1)c1ccc(SC(F)(F)F)cc1 | inactive
COc1cc(F)c(S(=O)(=O)N2CCCN(S(=O)(=O)c3cccc(N)c3)CC2)c(F)c1 | inactive
Cc1cc2c(s1)c1cnn(Cc3cccc(Cl)c3)c(=O)c1n2C | inactive
COc1ccccc1C1N=C(Nc2nc3ccccc3o2)NC2=C1C(=O)CCC2 (configuration not stated) | inactive
O=C(OCC#CCSc1nnc(-c2cccc3ccccc23)o1)c1ccc(Cl)cc1 | inactive
CC(C)(C)OC(=O)Cc1nnc(-c2cc3ccccc3[nH]2)s1 | inactive
COc1ccc(-c2nc3ccc(OC)cc3s2)cc1 | inactive
CC(=O)Nc1sc2c(c1-c1ccccc1F)CCNC2 | inactive
Fc1ccc(Nc2nc(-c3ccncc3)nc3ccccc23)cc1F | inactive
CN(c1ccc(NC(=O)Nc2ccccc2)cc1)S(=O)(=O)c1cnn(-c2ccc(F)cc2)c1 | inactive
NCCCCNc1ncnc2ccc(-c3ccc4c(c3)OCO4)cc12 | inactive
C=C(C)C(=O)O[C@H]1/C(C=O)=C\CC/C(CO)=C/[C@H]2OC(=O)C(=C)[C@@H]2[C@@H]1OC | inactive
Cc1ccc(S(=O)(=O)Nc2cnccc2C(=O)Nc2nc(-c3ccccc3F)cs2)cc1 | inactive
CN(C)c1ccc(-c2ccc(=O)n(CC(=O)NCCc3ccccc3)n2)cc1 | inactive
